Experiment [1] can be described thus: A CellTox Green Cytotoxicity Assay to monitor cytotoxicity in HEK293 cells - 8 hour (AID 1224884). Also: nearly all actives have a fitted effect of over 35% in size. Also: potency is read from the fitted curve at half-maximal effect. The method in brief:
(§1)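 Read-out: fluorescence of a cell-impermeant cyanine dye staining DNA of dead cells, proportional to cytotoxicity. HEK293, 600 cells/well with reagent, compound (23 nL DMSO) added after 5 h; reads at 0, 8, 16, 24, 32, 40 h.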

Experiment [2] in a line: qHTS RealTime-Glo MT Cell Viability Assay in HepG2 cells - 16 hour (AID 1224885). Also: nearly all actives have a fitted effect of over 50% in size. Also: potency is read from the fitted curve at half-maximal effect. The method in brief:
(§2)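 Viability was tracked continuously by NanoLuc luminescence from prosubstrate reduced by living HepG2 cells, at successive time points over 40 h of compound exposure. Cells with reagent were preincubated 5 h at 37 °C before compound addition.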

Experiment [3] in a line: qHTS RealTime-Glo MT Cell Viability Assay in HEK293 cells - 24 hour (AID 1224886). Also: nearly all actives have a fitted effect of over 50% in size. Also: potency is read from the fitted curve at half-maximal effect. The method, boiled down: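 Viability tracked continuously by luminescence as live cells reduce a prosubstrate for NanoLuc; HEK293 cells preincubated 5 h, compound-treated at 37 C, and read at 0, 8, 16, 24, 32 and 40 h.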
A short description of experiment [4]: qHTS RealTime-Glo MT Cell Viability Assay in HEK293 cells - 8 hour (AID 1224887). Also: nearly all actives have a fitted effect of over 50% in size. Also: potency is read from the fitted curve at half-maximal effect. The method in brief:
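Luminescence readout at each listed time point; HEK293, 600 cells/well, RealTime-Glo MT reagent added with cells; compounds pinned (23 nL in DMSO) after 5 h at 37 C; continuous culture at 37 C.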

Experiment [5] is described as follows: A CellTox Green Cytotoxicity Assay to monitor cytotoxicity in HEK293 cells - 16 hour (AID 1224888). Also: nearly all actives have a fitted effect of over 35% in size. Also: potency is read from the fitted curve at half-maximal effect. The method in brief: as §1
A short description of experiment [6]: qHTS RealTime-Glo MT Cell Viability Assay in HepG2 cells - 0 hour (AID 1224889). Also: nearly all actives have a fitted effect of over 50% in size. The method, boiled down:
as §2
For orientation: Quantitative high-throughput screening tests each substance at several concentrations.

Experiment [7] in a line: A CellTox Green Cytotoxicity Assay to monitor cytotoxicity in HepG2 cells - 8 hour (AID 1224890). Also: nearly all actives have a fitted effect of over 45% in size. Also: potency is read from the fitted curve at half-maximal effect. The method, boiled down:
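HepG2, 600 cells/well premixed w/ CellTox Green; 5 h settle, 37 C/5% CO2; pintool cpd add (DMSO); 37 C, 40 h; fluorescence read at 0, 8, 16, 24, 32, 40 h.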

Experiment [8] can be described thus: qHTS assay to identify small molecule antagonists of the estrogen receptor alpha (ER-alpha) signaling pathway using the BG1 cell line in the presence of 0.1 nM 17-beta-estradiol - cell viability counter screen (AID 1259241). Also: nearly all actives have a fitted effect of over 40% in size. Also: potency is read from the fitted curve at half-maximal effect. The method in brief: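 The cell line endogenously expresses full-length ER-alpha and carries four EREs driving luciferase. Cells are cultured 5 days hormone-free, treated 22 hr with compounds and 0.1 nM estradiol, then viability is read by fluorescence.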

Experiment [9] in a line: qHTS assay to identify small molecule antagonists of the androgen receptor (AR) signaling pathway using the MDA cell line in the presence of 0.5 nM R1881 - cell viability counter screen (AID 1259242). Also: nearly all actives have a fitted effect of over 45% in size. The method, boiled down:
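Live-cell protease fluorescence, CellTiter-Fluor, 30 min at 37C. Cells: MDA-kb2, 3,000/well, preincubated 5 hr. Compounds plus 0.5 nM R1881 final, 16 hr, 37C, 0% CO2.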

The target of experiment [10] is Androgen receptor (Homo sapiens) (UniProt P10275). Kind of experiment: qHTS assay to identify small molecule antagonists of the androgen receptor (AR) signaling pathway using the MDA cell line in the presence of 0.5 nM R1881 (AID 1259243). Also: nearly all actives have a fitted effect of over 50% in size. Also: potency is read from the fitted curve at half-maximal effect. The method in brief:
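MDA-kb2, MMTV-luc (AR/GR elements); 3,000 cells/well; cpd + 0.5 nM R1881 final; 16 hr 37C, 0% CO2; ONE-Glo 30 min RT; luminescence.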

The nature of experiment [11]: qHTS assay to identify small molecule HDAC inhibitors (AID 1259364).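 Also: wild-type HCT-116 cells with endogenous class I/II HDAC activity; top concentration of the series differs between compounds; nearly all actives have a fitted effect of over 45% in size.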 The method, boiled down:
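HCT-116 (wild type), 1,500 cells/well, overnight; compound 2 hr 37C 5% CO2; HDAC-Glo I/II reagent 30 min RT; luminescence readout.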

Experiment [12] in a line: qHTS assay to identify small molecule HDAC inhibitors - cell viability counter screen (AID 1259365). Also: nearly all actives have a fitted effect of over 50% in size. Also: potency is read from the fitted curve at half-maximal effect. The method in brief:
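Viability readout: CellTiter-Glo luminescence. Wild-type HCT-116 cells, 2hr compound treatment following overnight attachment at 37 C.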

Experiment [13] is described as follows: qHTS assay to identify small molecule agonists of the sonic hedgehog signaling (Shh) pathway - cell viability counter screen (AID 1259366). Also: nearly all actives have a fitted effect of over 50% in size. The method in brief: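 Viability measured fluorometrically (CellTiter-Fluor, 1hr, 37C) in 3T3 Gli1-Luc reporter cells after 23hr compound exposure within a 24hr incubation at 37C/5% CO2.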
Experiment [14] is described as follows: qHTS assay to identify small molecule antagonists of the sonic hedgehog signaling (Shh) pathway - cell viability counter screen (AID 1259367). Also: nearly all actives have a fitted effect of over 55% in size. The method in brief: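 Viability was read by CellTiter-Fluor fluorescence in the same wells, reagent added 23 hr into compound treatment and incubated 1 hr at 37C. The 3T3 Gli1-Luc reporter cells (2,000/well) received conditioned medium after compound and ran 24 hr.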

A short description of experiment [15]: qHTS assay to identify small molecule agonists of the sonic hedgehog signaling (Shh) pathway (AID 1259368; calls by dose curve;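 also: NIH/3T3-derived 3T3Gli1-Luc cells carrying a stable Gli1-driven firefly luciferase reporter; series mostly up to about 92 µM; nearly all actives have a fitted effect of over 15% in size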). The method in brief:
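Read-out: firefly luciferase luminescence from a Gli1 response element reporter stably integrated in NIH/3T3-derived 3T3Gli1-Luc cells, measured 30 min at room temperature after reagent addition. Compound exposure lasted 24 hr at 37 C, 5% CO2.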

For experiment [16], the target named is Estrogen receptor beta (Homo sapiens) (UniProt Q92731). The experiment in a line: qHTS assay to identify small molecule agonists of the estrogen receptor beta (ER-beta) signaling pathway (AID 1259377; active = well fitted activation curve with a large enough effect in the signal ratio in the repeat runs, not every such curve was filed as active; the % refers to the signal ratio). The method in brief: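 A UAS-controlled beta-lactamase reporter in ER-beta-UAS-bla HEK293T cells reports receptor activation. Compounds act for 16 hr at 37C in 2% charcoal-stripped serum, and a FRET substrate is read by fluorescence after 2 hours.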
Sequence of Estrogen receptor beta (Homo sapiens) (Q92731 whole entry, looked up): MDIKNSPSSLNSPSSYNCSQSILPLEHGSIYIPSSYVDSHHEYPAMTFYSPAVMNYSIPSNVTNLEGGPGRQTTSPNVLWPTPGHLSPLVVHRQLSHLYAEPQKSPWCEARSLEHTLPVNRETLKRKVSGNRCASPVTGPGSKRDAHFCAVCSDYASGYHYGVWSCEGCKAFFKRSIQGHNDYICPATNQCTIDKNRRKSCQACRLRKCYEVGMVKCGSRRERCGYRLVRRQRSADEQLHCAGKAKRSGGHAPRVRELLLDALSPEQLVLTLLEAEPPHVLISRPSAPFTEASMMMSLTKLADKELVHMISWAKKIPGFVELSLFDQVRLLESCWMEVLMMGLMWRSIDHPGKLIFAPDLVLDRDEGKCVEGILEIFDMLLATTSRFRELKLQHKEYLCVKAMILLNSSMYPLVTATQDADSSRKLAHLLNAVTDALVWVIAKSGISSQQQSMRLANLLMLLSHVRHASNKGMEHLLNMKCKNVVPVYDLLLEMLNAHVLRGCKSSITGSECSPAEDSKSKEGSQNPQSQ

For experiment [17] the target is unchanged. The experiment in a line: qHTS assay to identify small molecule antagonists of the estrogen receptor beta (ER-beta) signaling pathway (AID 1259378; active = well fitted inhibition curve with a large enough effect in the signal ratio in the repeat runs, not every such curve was filed as active; the % refers to the signal ratio). The method in brief:
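Antagonist mode: compounds added to beta-lactamase reporter HEK293T ER-beta-UAS cells stimulated with E2 (1nM final), 16 hr at 37C. LiveBLAzer B/G FRET substrate, 2 hours room temperature, fluorescence read-out.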

For experiment [18], the target named is Estrogen receptor (Homo sapiens) (UniProt P03372). Kind of experiment: qHTS assay to identify small molecule antagonists of the estrogen receptor alpha (ER-alpha) signaling pathway using the BG1 cell line in the presence of 0.1 nM 17-beta-estradiol (AID 1259244). Also: nearly all actives have a fitted effect of over 50% in size. The method in brief: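 Luminescence after ONE-Glo (30 min, room temperature) measured ERE-luciferase activity in VM7Luc4E2 cells treated 22 h with compound and 0.1 nM final 17beta-estradiol as stimulator.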
Sequence of Estrogen receptor (Homo sapiens) (P03372 whole entry, looked up): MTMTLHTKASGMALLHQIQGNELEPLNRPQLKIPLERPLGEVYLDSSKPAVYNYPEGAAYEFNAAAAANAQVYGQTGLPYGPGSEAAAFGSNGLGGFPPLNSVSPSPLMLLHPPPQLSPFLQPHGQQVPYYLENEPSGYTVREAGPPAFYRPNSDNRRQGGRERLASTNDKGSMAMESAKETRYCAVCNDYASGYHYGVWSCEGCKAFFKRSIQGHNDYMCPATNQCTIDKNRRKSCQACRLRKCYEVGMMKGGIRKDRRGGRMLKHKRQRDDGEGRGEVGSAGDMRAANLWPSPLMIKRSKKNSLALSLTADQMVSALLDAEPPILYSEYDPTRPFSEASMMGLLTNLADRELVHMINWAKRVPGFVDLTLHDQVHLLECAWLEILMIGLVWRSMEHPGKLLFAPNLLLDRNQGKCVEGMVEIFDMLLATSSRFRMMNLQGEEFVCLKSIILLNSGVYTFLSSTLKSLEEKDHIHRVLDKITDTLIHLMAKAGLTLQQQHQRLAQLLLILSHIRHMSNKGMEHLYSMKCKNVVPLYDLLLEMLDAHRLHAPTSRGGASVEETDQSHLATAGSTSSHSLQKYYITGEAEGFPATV

The nature of experiment [19]: qHTS assay to identify small molecule antagonists of the sonic hedgehog signaling (Shh) pathway (AID 1259369; calls by dose curve; also: nearly all actives have a fitted effect of over 45% in size). The method in brief: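 Luminescence readout: firefly Luc under Gli1 response element in 3T3Gli1-Luc cells (NIH/3T3 clone). Antagonist mode, stimulation by conditioned medium; compound exposure 24hr at 37 C, 5% CO2.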

Seven compounds from PubChem BioAssay (Tox21) can be followed below.

Unmarked numbers belong to inactive results. Results filed as inconclusive are left out. Active and inactive are the calls of the source. Unless noted, calls follow the shape of the dose curve; as a rule, active = well fitted curve in the direction sought with a large enough effect in the repeat runs; inconclusive = weak or mixed curves; inactive = no such curve, though single readings can be large; an effect the other way counts as inactive or inconclusive.

Sequence of Androgen receptor (Homo sapiens) (P10275 whole entry, looked up): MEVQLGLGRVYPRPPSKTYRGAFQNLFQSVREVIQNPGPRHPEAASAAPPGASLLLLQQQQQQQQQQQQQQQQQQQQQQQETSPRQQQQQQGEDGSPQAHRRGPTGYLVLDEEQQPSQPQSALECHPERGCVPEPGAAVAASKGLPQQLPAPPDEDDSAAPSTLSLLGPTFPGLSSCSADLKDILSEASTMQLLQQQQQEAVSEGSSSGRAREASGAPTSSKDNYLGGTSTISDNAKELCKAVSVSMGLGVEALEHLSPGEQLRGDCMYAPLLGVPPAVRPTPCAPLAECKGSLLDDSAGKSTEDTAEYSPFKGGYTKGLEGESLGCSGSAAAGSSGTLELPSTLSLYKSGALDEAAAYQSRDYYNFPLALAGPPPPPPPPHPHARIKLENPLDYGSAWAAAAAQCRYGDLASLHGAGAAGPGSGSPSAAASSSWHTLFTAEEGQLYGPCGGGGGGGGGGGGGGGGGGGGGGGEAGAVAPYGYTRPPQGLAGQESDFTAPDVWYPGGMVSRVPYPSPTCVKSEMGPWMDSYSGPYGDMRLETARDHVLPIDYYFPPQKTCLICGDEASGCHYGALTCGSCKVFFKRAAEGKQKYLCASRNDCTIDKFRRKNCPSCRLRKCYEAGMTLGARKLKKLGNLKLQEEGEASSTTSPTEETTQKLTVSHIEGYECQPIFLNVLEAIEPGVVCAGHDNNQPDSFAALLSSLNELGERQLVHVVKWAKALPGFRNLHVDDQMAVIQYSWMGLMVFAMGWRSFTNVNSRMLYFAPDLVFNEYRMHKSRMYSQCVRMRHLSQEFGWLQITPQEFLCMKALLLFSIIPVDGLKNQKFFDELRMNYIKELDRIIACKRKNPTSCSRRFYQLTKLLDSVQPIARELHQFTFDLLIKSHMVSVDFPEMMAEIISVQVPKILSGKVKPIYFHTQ

Regarding `CCc1c(C)cc(N)c(CC)c1N`, the Potency entry in experiment [1], in [2], in [3], in experiment [4], in [5] and in experiment [6] was “inactive” each time. For the same compound, the Potency result in experiment [7], in experiment [8], in experiment [9], in experiment [10], in experiment [11] and in [12] was “inactive” throughout. Moreover, the Potency entry in experiment [13], in experiment [14], in [15] and in [17] was “inactive” in each case. Besides, the call in experiment [16] was inactive.
As for `CCC(=O)OC/C=C(\C)CCC=C(C)C`, the Potency result in experiment [1], in [2], in experiment [3], in [4], in experiment [5] and in [6] was “inactive” each time. Besides, the Potency result in [7], in [8], in experiment [9], in [10], in experiment [18] and in experiment [11] was “inactive” each time. For the same compound, the Potency entry in [12], in experiment [13], in experiment [14] and in experiment [15] was “inactive” each time.
Turning to `C/C=C/C(=O)C1=C(C)C=CCC1(C)C`, the Potency result in experiment [1], in experiment [2], in [3], in [4], in experiment [5] and in experiment [6] was “inactive” in each case. Also, the Potency result in [7], in [8], in experiment [9], in experiment [10], in [18] and in [11] was “inactive” in each case. The Potency entry in experiment [12], in experiment [13], in experiment [14], in experiment [15] and in [19] was “inactive” in each case.
Consider `C=Cc1ccncc1`, for which the Potency result in experiment [1], in experiment [2], in [3], in experiment [4], in [5] and in [6] was “inactive” in each case. In addition, the Potency result in experiment [7], in [8], in experiment [9], in experiment [10], in experiment [11] and in experiment [12] was “inactive” in each case. Also, the Potency entry in experiment [13], in [14], in [15] and in experiment [19] was “inactive” each time.
For the compound `SC1CCCCC1`, the Potency entry in experiment [1], in experiment [2], in [3], in experiment [4], in [5] and in experiment [6] was “inactive” throughout. Besides, the Potency result in [7], in [9], in [11], in experiment [12], in [13] and in experiment [14] was “inactive” each time. For the same compound, the Potency entry in experiment [15] and in experiment [17] was “inactive” in each case. The result in experiment [16] was inactive.
For `CN(C[C@@H](CC[N+]12CCC(C3CCCCC3)(CC1)CC2)c1ccc(Cl)c(Cl)c1)C(=O)c1cc(C(F)(F)F)cc(C(F)(F)F)c1`, the Potency in [1] was 43.6 µM (active); in experiment [2], 21.9 µM (active); in experiment [3] it was 3.09 µM (active); in experiment [4] it was 3.47 µM (active); in experiment [5] it was 24.5 µM (active); in experiment [7], 38.9 µM (active). Also, the figures for the Potency in experiment [8], in [10] and in [12] were 54.5 µM (active), 68.6 µM (active) and 12.2 µM (active), respectively. Moreover, the Potency result in experiment [11], in experiment [14], in experiment [15] and in experiment [19] was “inactive” each time.
For the compound `Oc1ccc2c(c1)CCC2`, the Potency entry in experiment [1], in [2], in experiment [3], in experiment [4], in experiment [5] and in experiment [6] was “inactive” each time. Further, the Potency entry in experiment [7], in [9], in [10], in experiment [18], in [11] and in experiment [12] was “inactive” each time. For the same compound, the Potency entry in experiment [13], in [14], in [15] and in experiment [17] was “inactive” each time.
